The results in this text go back to PubChem BioAssay.

Activity calls are given as the source filed them.

The nature of assay [1]: binders of probe aFSTL3 on microarray, primary screen, stem cell growth factor project, biochemical, small-molecule microarray, fluorescence 635/667 (AID 1064).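 Further: measures binding of the biotinylated anti-FSTL3 antibody to printed compounds.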 The settings on record: higher = more signal.
Assay [2] can be described thus: binders from COS7 lysate, DM2A8 probe, primary screen, torsin A project, cell lysate, small-molecule microarray, fluorescence 635/667 (AID 1065). The settings on record: higher = more signal, COS7 lysate expressing mutant human TOR1A.
A short description of assay [3]: binders of probe aFGF2 on microarray, primary screen, stem cell growth factor project, biochemical, small-molecule microarray, fluorescence 635/667 (AID 1067).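 Further: measures binding of biotinylated aFGF2 protein to printed compounds on slides; z-score merges feature fluorescence and signal-to-noise across triplicate slides.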 The settings on record: higher = more signal.
Assay [4] can be described thus: binders of probe aFGF10 on microarray, primary screen, stem cell growth factor project, biochemical, small-molecule microarray, fluorescence 635/667 (AID 1071).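 Further: score merges 667 nm spot intensity and signal to noise from triplicate slides.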 Conditions: higher = more signal.
The target of assay [5] is Neurogenic locus notch homolog protein 2 (Homo sapiens) (UniProt Q04721). In words: Notch2 binders on small-molecule microarrays, primary screen, biochemical, small-molecule microarray, 635 nm fluorescence, stem cell growth factors (AID 1073). Conditions: Notch2 binding, higher = more signal.
Assay [6] deals with Pro-neuregulin-1, membrane-bound isoform (Homo sapiens) (UniProt Q02297). In words: NRG1 binders on small-molecule microarrays, primary screen, psychiatric disease protein project, biochemical, small-molecule microarray, fluorescence 635/667 (AID 1075).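 Further: score combines 667 nm spot fluorescence with signal to noise.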 The settings on record: NRG1 binding, 635 nm fluorescence, higher = more signal.
The test system of assay [7] is Neuregulin-1 EGF-like domain. The assay can be described thus: binders of neuregulin-1 EGF-like domain, primary screen, biochemical, small-molecule microarray, 635 nm fluorescence (AID 1081).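 Further: binding of the protein to compounds printed on small-molecule microarray slides.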 The settings on record: small-molecule microarray binding, higher = more signal.
The nature of assay [8]: FRG1 promoter luciferase signal modulators, primary screen, FRG1 inhibition for FSHD, cell-based, C2C12 myotubes, firefly/Renilla luciferase, luminescence (AID 1084). Conditions: higher = more signal, called active from +8 up or from −8 down.
Assay [9] is described as follows: binders of probe aFST on microarray, primary screen, stem cell growth factor project, biochemical, small-molecule microarray, fluorescence 635/667 (AID 1086).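 Further: score merges 667 nm fluorescence with signal-to-noise of each printed compound spot.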 The settings on record: higher = more signal.
A short description of assay [10]: binders of probe aHhip on microarray, primary screen, stem cell growth factor project, biochemical, small-molecule microarray, fluorescence 635/667 (AID 1087).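 Further: score merges spot fluorescence at 667nm with spot signal to noise ratio.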 Conditions: higher = more signal.

Neurogenic locus notch homolog protein 2 (Homo sapiens), sequence (Q04721 whole entry, looked up, canonical isoform): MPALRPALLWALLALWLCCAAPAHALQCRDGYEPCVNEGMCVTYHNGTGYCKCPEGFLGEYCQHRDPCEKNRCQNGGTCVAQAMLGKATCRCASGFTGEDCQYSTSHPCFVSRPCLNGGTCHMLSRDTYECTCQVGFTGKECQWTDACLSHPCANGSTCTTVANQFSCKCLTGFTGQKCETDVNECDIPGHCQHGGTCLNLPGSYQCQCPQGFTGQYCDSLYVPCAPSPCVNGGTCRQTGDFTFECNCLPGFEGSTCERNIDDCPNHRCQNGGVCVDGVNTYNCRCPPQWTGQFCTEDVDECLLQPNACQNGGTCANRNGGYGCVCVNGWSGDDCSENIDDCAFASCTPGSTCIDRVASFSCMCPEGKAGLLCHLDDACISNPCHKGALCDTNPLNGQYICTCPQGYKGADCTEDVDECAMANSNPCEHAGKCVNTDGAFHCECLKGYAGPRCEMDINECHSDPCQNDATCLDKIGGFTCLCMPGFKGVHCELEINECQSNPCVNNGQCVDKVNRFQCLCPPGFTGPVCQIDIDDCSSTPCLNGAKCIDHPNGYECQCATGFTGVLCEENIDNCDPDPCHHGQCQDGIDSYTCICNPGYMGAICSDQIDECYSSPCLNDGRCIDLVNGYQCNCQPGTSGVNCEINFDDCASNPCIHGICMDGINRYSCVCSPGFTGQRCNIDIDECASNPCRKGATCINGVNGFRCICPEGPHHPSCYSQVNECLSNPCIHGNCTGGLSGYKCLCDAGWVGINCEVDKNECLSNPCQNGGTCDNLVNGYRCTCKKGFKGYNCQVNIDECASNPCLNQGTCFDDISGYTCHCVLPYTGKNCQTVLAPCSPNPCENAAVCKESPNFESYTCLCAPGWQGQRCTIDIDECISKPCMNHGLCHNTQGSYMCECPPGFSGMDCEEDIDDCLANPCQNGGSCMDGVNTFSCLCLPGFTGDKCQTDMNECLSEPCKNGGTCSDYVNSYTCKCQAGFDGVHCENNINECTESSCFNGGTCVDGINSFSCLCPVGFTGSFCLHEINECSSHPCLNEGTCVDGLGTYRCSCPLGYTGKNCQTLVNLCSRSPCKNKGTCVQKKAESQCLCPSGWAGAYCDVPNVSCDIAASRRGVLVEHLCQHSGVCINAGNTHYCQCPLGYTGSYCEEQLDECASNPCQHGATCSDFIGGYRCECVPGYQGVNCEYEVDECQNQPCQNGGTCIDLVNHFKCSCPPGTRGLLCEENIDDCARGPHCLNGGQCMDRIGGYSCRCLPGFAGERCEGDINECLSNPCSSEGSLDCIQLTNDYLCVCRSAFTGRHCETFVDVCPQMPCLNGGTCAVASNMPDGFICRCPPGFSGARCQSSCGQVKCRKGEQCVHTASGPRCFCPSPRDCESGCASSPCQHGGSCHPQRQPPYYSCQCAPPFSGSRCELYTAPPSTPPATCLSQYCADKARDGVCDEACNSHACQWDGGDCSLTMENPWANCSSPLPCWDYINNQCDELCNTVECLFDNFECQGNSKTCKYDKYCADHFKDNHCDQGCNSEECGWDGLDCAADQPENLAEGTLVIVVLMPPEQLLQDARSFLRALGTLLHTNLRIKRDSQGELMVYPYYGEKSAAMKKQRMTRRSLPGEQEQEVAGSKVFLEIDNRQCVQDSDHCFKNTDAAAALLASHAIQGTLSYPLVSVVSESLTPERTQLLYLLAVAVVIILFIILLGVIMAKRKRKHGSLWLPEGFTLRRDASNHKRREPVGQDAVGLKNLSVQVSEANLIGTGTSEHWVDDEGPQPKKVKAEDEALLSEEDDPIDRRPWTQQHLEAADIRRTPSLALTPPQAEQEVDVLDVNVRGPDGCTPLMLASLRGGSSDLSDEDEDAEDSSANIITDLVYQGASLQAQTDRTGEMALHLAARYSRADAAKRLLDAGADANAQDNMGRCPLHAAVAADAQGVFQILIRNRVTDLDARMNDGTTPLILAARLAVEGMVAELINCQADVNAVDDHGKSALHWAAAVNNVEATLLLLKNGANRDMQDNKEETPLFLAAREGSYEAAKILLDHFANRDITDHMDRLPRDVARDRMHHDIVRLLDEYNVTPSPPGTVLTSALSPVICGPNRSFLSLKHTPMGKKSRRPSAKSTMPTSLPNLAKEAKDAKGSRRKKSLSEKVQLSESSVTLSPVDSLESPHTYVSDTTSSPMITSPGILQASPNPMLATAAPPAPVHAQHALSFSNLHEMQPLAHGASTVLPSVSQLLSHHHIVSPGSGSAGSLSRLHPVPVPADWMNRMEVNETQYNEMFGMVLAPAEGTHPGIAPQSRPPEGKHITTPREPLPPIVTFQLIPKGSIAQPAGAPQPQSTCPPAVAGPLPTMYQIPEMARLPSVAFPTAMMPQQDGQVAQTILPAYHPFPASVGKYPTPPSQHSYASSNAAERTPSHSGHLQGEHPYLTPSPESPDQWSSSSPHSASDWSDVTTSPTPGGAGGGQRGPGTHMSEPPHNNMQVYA
Pro-neuregulin-1, membrane-bound isoform (Homo sapiens), sequence (Q02297 whole entry, looked up, the tested form may be a part, canonical isoform): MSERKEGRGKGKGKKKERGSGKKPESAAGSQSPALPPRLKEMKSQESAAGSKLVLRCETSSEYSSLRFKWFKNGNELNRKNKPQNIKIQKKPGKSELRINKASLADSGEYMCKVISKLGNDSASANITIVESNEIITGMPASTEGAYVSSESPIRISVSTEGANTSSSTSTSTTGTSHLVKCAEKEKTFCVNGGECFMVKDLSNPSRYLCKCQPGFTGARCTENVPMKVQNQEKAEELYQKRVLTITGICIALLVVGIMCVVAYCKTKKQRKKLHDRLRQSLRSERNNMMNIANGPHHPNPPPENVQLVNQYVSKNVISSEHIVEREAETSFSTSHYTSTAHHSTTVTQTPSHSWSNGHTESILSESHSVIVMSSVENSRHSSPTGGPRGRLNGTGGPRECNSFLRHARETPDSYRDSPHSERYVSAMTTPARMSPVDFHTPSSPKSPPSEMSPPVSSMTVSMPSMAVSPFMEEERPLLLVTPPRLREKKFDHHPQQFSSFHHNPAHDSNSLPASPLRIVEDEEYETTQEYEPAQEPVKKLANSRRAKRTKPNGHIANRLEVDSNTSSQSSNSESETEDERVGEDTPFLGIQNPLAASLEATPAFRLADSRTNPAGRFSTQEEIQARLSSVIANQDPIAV

As to `COc1ccc([Si](C)(C)[C@@H]2[C@@H](CCn3cc([C@H](O)c4ccccc4)nn3)O[C@]3(C(=O)N(Cc4cccc(N5CCOC5=O)c4)c4ccccc43)[C@H]2C)cc1`, the composite z-score in assay [1] was 0.752; in [2] it was -0.268; in assay [3], -0.152; in [4] it was -0.368; in assay [5], -1.11; in [6], 0.0895. Moreover, the composite z-score in assay [7] was -0.0072; in assay [9] it was -0.64; in [10], -0.236. For the same compound, the z-score in assay [8] is 1.34 (inactive).
With `CO[C@H]1O[C@H](CO)[C@@H](OC(=O)Nc2ccc3c(c2)OCO3)[C@H](OC(=O)Nc2ccccc2)[C@H]1OC(=O)Nc1ccccc1`, the composite z-score was -0.142 in assay [1]; 0.436 in [2]; 0.0166 in [3]; 1 in assay [4]; 0.828 in assay [5]; 1.12 in assay [6]. Further, the results for the composite z-score in assay [7], in assay [9] and in assay [10] were 1.35, 0.697 and -0.0645, respectively. Also, the z-score in [8] is 2.74 (inactive).
`COCCOC(=O)N1C(=O)[C@@]2(c3cc(C#CCCO)ccc31)[C@H](C(=O)NC[C@H](O)c1ccccc1)[C@H]1C(=O)O[C@H](c3ccccc3)[C@H](c3ccccc3)N1[C@@H]2c1ccc(O)cc1`: the composite z-score in assay [1] was -0.221; in assay [2], 0.464; in assay [3], -0.0058; in assay [4] it was 0.627; in [5], 0.026; in [6] it was 1.48. Also, the composite z-score in [7] was 1.21; in assay [9], 0.0399; in [10], -0.134. Further, in assay [8], the z-score is -1.04 (inactive).
On to `[N-]=[N+]=NCc1ccccc1[C@@H]1OC(c2ccc(OCCCO)cc2)=N[C@]1(Cc1ccccc1)C(=O)N1CCCCC1`, for which the composite z-score in assay [1] turned out to be 0.49; in assay [2] it was 1.1; in assay [3] it was 0.0703; in assay [4], 1.05; in [5], 1.5; in [6], 1.18. The composite z-score was 1.12 in [7], 1.49 in assay [9] and 0.212 in assay [10]. Besides, the z-score in [8] was -1.03 (inactive).
Consider `Cc1ccccc1C(O)C1C=CC2C(=O)N(C)C(=O)C2N1N1CCCCC1` (stereo not given), for which the composite z-score in assay [1] came out at 0.363; in assay [2], 0.831; in [3], 0.108; in assay [4] it was 1.13; in assay [5], 1.54; in assay [6], 1.42. Further, the composite z-score in assay [7] was 1.38; in assay [9], 0.927; in [10], -0.0296. Also, the z-score in assay [8] is 0.703 (inactive).
Take `CCC(CC)C(O)C1C=CC2C(=O)N(c3ccccc3)C(=O)C2N1Nc1ccc(C#N)cc1` (stereo not given): the composite z-score was 1.07 in assay [1]; 0.693 in assay [2]; 0.326 in [3]; 0.884 in assay [4]; 1.64 in assay [5]; 1.77 in [6]. The figures for the composite z-score in [7], in [9] and in [10] were 1.29, 1.22 and -0.271, respectively. Further, the z-score in assay [8] was -1.02 (inactive).
Take `CS(=O)(=O)CCOC(=O)C1=CC(CCCO)=CC(c2cccs2)N(Cc2cc3c(cc2Br)OCO3)C=C1C(=O)OCCS(C)(=O)=O` (stereo not given): the composite z-score is -0.281 in assay [1]; 0.24 in [2]; 0.0737 in [3]; 0.517 in [4]; 1.5 in assay [5]; 1.88 in assay [6]. Also, the composite z-score in [7] stood at 1.31; in assay [9], 0.827; in assay [10], 0.463. For the same compound, the z-score in assay [8] is -1.91 (inactive).
Regarding `CO[C@H]1O[C@H](CO)[C@@H](OC(=O)Nc2ccc(Oc3ccccc3)cc2)[C@H](OC(=O)Nc2ccccc2)[C@H]1OC(=O)Nc1ccccc1`, the composite z-score in [1] is 0.096; in [2], 0.95; in [3], 0.0732; in assay [4] it was 1.16; in assay [5], 1.48; in [6], 1.3. Also, the composite z-score in assay [7] was 1.39; in assay [9], 0.446; in [10], -0.0346. Further, the z-score in assay [8] was 0.119 (inactive).
Regarding `C=CCNC(=O)[C@@H]1[C@H]2C(=O)O[C@H](c3ccccc3)[C@H](c3ccccc3)N2[C@H](c2ccc(OCCO)cc2)[C@@]12C(=O)Nc1ccccc12`, the composite z-score in [1] is 0.511; in assay [2], 0.0949; in [3], -0.116; in assay [4] it was 0.405; in assay [5] it was 0.117; in assay [6], 1.51. The composite z-score in assay [7] is 1.23; in assay [9], 0.627; in [10], -0.513. Also, the z-score in [8] was -1.05 (inactive).
Regarding `C=CCOC(=O)[C@@H]1[C@H]2C(=O)O[C@H](c3ccccc3)[C@H](c3ccccc3)N2[C@H](c2ccc(OCCOC(=O)[C@@H]3C[C@@H]4C(=O)N[C@@H](Cc5ccccc5)C(=O)N4[C@@H]3c3cccc(OCCO)c3)cc2)[C@@]12C(=O)Nc1ccc(I)cc12`, the composite z-score in assay [1] is 0.224; in [2], 0.63; in assay [3], -0.0566; in assay [4], 0.764; in assay [5], 1.03; in assay [6], 1.03. Also, the composite z-score in assay [7] was 1.06; in assay [9] it was 0.043; in assay [10], -0.0196. Moreover, the z-score in assay [8] was 1.06 (inactive).
In the case of `O=C1C=CC(=O)[C@@H]2CC(COc3ccccc3)=C3[C@@H](CCc4ccccc4)OB(O)C[C@@H]3[C@H]12`, the composite z-score in assay [1] is 0.232; in [2], 2.47; in assay [3] it was -0.132; in assay [4], 0.272; in assay [5], 0.222; in assay [6], -0.18. Moreover, the composite z-score in assay [7] was 0.184; in [9], -0.467; in [10] it was 0.176. In addition, in assay [8], the z-score is -1.29 (inactive).
As for `COCCOC(=O)N1C(=O)[C@@]2(c3cc(C#CCC(C(=O)OC)C(=O)OC)ccc31)[C@H](c1ccccc1OCCO)N1[C@H](c3ccccc3)[C@H](c3ccccc3)OC(=O)[C@H]1[C@@H]2C(=O)N1CCc2cc(OC)c(OC)cc2C1`, the composite z-score in assay [1] was -0.257; in assay [2], 0.007; in assay [3], -0.126; in assay [4], 0.319; in [5], 1.46; in assay [6] it was 1.09. Also, the results for the composite z-score in assay [7], in assay [9] and in assay [10] were 1.27, 0.638 and -0.0655, respectively. Besides, the z-score in [8] was -0.285 (inactive).
